Experimental data: PubChem BioAssay (NCI)
This is part of a sample that, as a whole, favours compounds with a hit. Of some 83,000 tested, about 20% had one in any assay.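 Negative percent growth values reflect cell death: -40 means 40% of the cells present at the start died, and -100 means all died.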 Unmarked numbers belong to inactive results. The source made the active and inactive calls.

tested on: HCC-2998 colon; assay: NCI-60 one-dose screen, 48 h (100 = growth as untreated, 0 = no growth, -100 = all killed); details: 10 µM unless noted
Protocol: Growth inhibition of the HCC-2998 human tumor cell line is measured as a screen for anti-cancer activity. Cells are grown in 96 well plates and exposed to the test compound for 48 hours. Compounds are tested at a single concentration, which is 10^-5 M for most compounds. The reported endpoint is percent growth (GI% or GIPRCNT), where numbers from 0 - 100% represent growth inhibition, and numbers from -100% - 0 represent cell death. For example, a value of 40 represents 60% growth inhibition. A value of 0 means no net growth occurred over the course of the experiment. A value of -40 indicates 40% of cells at the beginning of the experiment died by the end of the experiment. A value of -100 means all cells are dead at the end of the experiment.
NCI-60 Human Tumor Cell Lines Screen was performed using the standard one-dose NCI protocol, which is described in more detail at https://dtp.cancer.gov/discovery_development/nci-60/default.htm.
Compounds with GIPRCNT values below 10 were considered active. Activity score was based on GIPRCNT using the following formula: […]
Score is 0 for GIPRCNT values of 100 or above, 50 for GIPRCNT values of 0, and 100 for GIPRCNT values of -100.

Row | SMILES | growth
1 | Oc1[nH]c2ccc(Cl)cc2c1N=Nc1nc(N=Nc2c(O)[nH]c3ccc(Cl)cc23)nc(N2CCCCC2)n1 | 38.7%
2 | Cn1ncc2ncc(-c3ccc4ncc(C#N)c(N5CCc6cc(F)c(Cl)cc65)c4c3)cc21 | 46.4%
3 | Cc1nc(/N=C(N)/N=C(\N)c2cccc(Br)c2)sc1C | 64.9%
4 | CCN(CC)CCOc1ccc(C(=C(C)Cc2ccc(OC)cc2)c2ccc(OCCN(CC)CC)cc2)cc1 | 44.8%
5 | COc1ccc(-c2nc(C#N)c(N3CCC(S(=O)(=O)N4CCOCC4)CC3)o2)cc1 | 107%
6 | CN1CCC[C@]2(C)[C@H]3CC[C@@H]4[C@@H]5[C@H]6OC[C@@]5(CCC6(C)C)CC[C@@]4(C)[C@]3(C)CC[C@H]2C1(C)C | 45.8%
7 | CC(=O)OCCCCN1C=C/C(=C\C(=O)n2ccc3ccccc32)c2ccccc21 | 112%
8 | CC[C@]12C=CCN3CC[C@@]4(c5ccc(OC)cc5N(C)[C@H]4[C@@](O)(C(=O)OC)[C@@H]1OC(=O)CCN1CCc4ccccc4C1)[C@@H]32 | 69.5%
9 | O=S(=O)(Oc1ccc(-c2cn3ccsc3n2)cc1)c1cccc(C(F)(F)F)c1 | 120%
10 | CCCCCCNC(=O)Oc1ccc(/C(=C(/C)c2ccc(Cl)cc2)c2ccc(OCCN3CCCCCC3)cc2)cc1 | 90.7%
11 | O=C(CN1CCN(c2cc(=O)[nH]c3ccc(F)cc23)CC1)N(c1ccccc1)c1ccccc1 | 106%
12 | C=C1CCc2nc(SCC(=O)O)ccc2N1 | 103%
13 | Cc1cccc(N2CCN(C3=C(Cl)C(=O)c4ncccc4C3=O)CC2)c1 | 107%
14 | Cc1ccc(-c2nc(SCC(=O)c3ccccc3)nc(Nc3ccc(S(N)(=O)=O)cc3)c2C#N)cc1 | 106%
15 | O=C(N/N=C\c1ccc(F)cc1)c1ccc2nc(-c3ccc(Br)cc3)[nH]c2c1 | 31.3%
16 | CCOC(=O)C1=C(C)NC(C)=C(C(=O)OCc2ccccc2)C1c1cccc(C#N)c1 (stereo not given) | 70.8%
17 | CC1(C)CC[C@]2(C(=O)O)CC[C@]3(C)C(=CC[C@@H]4[C@@]5(C)CC[C@H](NOCCCN)C(C)(C)[C@@H]5CC[C@]43C)[C@@H]2C1 | 76.3%
18 | CNC(=O)c1cc(N2CCc3cc(NC(=O)Nc4ccc(N5CCOCC5)c(C(F)(F)F)c4)ccc32)ccn1 | 22%
19 | O=C1[C@H]2Cc3c([nH]c4ccccc34)[C@H](c3ccc(Cl)cc3)N2C(=O)CN1C1CCN(CC2CCCCC2)CC1 | 53.4%
20 | Cc1ccc(NC(=O)/C=C/c2ccc(OCCCOc3ccc4c(C)cc(=O)oc4c3)cc2)cc1 | 80.5%

Row | SMILES | growth
21 | COc1ccc(-c2cnc(NC(=O)CCCCCCNC(=O)C(O)(O)C(F)(F)F)s2)cc1 | -46.5% (active)
22 | COCCOc1ccc2ncc(C#Cc3cncc(C(=O)Nc4ccc(CN5CCN(C)CC5)c(C(F)(F)F)c4)c3)n2n1 | 33.6%
23 | CCCC[n+]1ccc(SCC(=O)n2ccc3ccccc32)c2ccccc21 | 109%
24 | C#CCOc1cccc(/C(N)=N/C(N)=N/c2nc3ccccc3s2)c1 | 109%
25 | O=S1SC(c2ccccc2)=NN1c1cc(F)cc(F)c1 (stereo not given) | 79.6%
26 | N#Cc1c(-c2cccs2)cc(-c2cnccn2)nc1SCC(=O)N/N=C/c1cccs1 | 43.1%
27 | Cc1nc(N)sc1-c1csc(Nc2ccc(C(F)(F)F)cc2)n1 | 21%
28 | N#C/C(=C\c1ccc(-c2ccc(Cl)c(Cl)c2)o1)C(=O)Nc1ncc(Cc2ccc(Cl)cc2)s1 | 81.8%
29 | Oc1[nH]c2ccc(Cl)cc2c1N=Nc1nc(N=Nc2c(O)[nH]c3ccc(Cl)cc23)nc(N2CCOCC2)n1 | 75.5%
30 | C#CCOc1ccc(/C=N/Nc2nc(-c3ccc(OC)cc3)cs2)cc1 | 103%
31 | CC1CCN(CC(=O)Nn2c(COc3ccccc3)nc3ccccc3c2=O)CC1 | 89.9%
32 | CCNC(=O)Oc1ccc(/C(=C(/C)c2ccc(Cl)cc2)c2ccc(OCCN3CCCCCC3)cc2)cc1 | 26.1%
33 | CCOC(=O)c1ccc(NC2=C(Cl)C(=O)c3nc(C)ccc3C2=O)cc1 | 80.3%
34 | COc1ccc([C@H]2C(=O)N(c3cc(OC)c(OC)c(OC)c3)[C@@H]2c2ccc(OC)c(O)c2)cc1 | 13.3%
35 | O=C(CCCCCCN1CC(=O)N2[C@@H](C3CC3)c3[nH]c4ccccc4c3C[C@H]2C1=O)NO | 108%
36 | CCCCSC1=C(Cl)CN(c2ccccc2)C1=O | 105%
37 | Clc1ccc2[nH]cc(-c3nn4cc(-c5cccnc5)nc4s3)c2c1 | 117%
38 | NC1C2CCC1CN(c1cnc(C(=O)Nc3cc(F)cc4cccnc34)cn1)C2 (stereo not given) | 79.3%
39 | CNC(=O)c1cc(N2CCc3cc(NC(=O)Nc4ccc(N5CCN(C)CC5)c(C(F)(F)F)c4)ccc32)ccn1 | 84.9%
40 | O=C(CSc1nnc(-c2ccc(Cl)cc2)n1-c1ccccc1)Nc1ccccc1Cl | 88.3%
